Experimental data reported in ChEMBL document CHEMBL1201862, “PubChem BioAssay data set” (2004).
Among all 1,200 compounds or so, about 140 (12%) were called active. The rule behind the calls is not given here. The full list was thinned out, with actives kept by preference.

experiment: CFTR-F508del correctors, dose response, FRT cells, YFP quenching, cherry-pick (AID 743402); type: functional, cell-based

AbsAC35, active:
O=C(OCc1ccc(Br)cc1)c1cc([N+](=O)[O-])ccc1N1CCOCC1 28.4 µM, O=c1c(O)c(-c2cccs2)oc2ccc(Cl)cc12 30.3 µM, CC(=O)c1cccc(-c2ccnc3c2CC(C(=O)NCc2ccco2)O3)c1 (stereo not given) 40.3 µM, CCc1ccc(OCCNc2cc(N3CCNC(C)C3)ccc2[N+](=O)[O-])cc1 (stereo not given) 58.8 µM, COc1ccc(C2C3=C(COC3=O)Oc3cc4c(cc32)OCO4)cc1OC (stereo not given) 116 µM, COc1ccc(NC(=O)C(=O)NCC2CCCN2S(=O)(=O)c2cccs2)cc1 (stereo not given) 87.6 µM, COc1ccc(C2=Nn3c(nnc3-c3ccccc3OC)SC2)cc1OC1CCOC1 (stereo not given) 160 µM, CCN(CC)CCC(=O)Nc1cccc2c1C(=O)c1ccccc1C2=O 40.8 µM, N#Cc1ccc(-c2cccs2)nc1SCc1cccnc1 107 µM, CC(=O)Nc1ccc(S(=O)(=O)N2c3ccccc3C(C)=CC2(C)C)cc1 42.7 µM
